Several values for one entry are separate records, joined by “and”; a condition that tells them apart may be missing. Identical values can stand only once. Inconclusive results are not listed. Activity calls are given as the source filed them. Unless noted, calls follow the shape of the dose curve; as a rule, active = well fitted curve in the direction sought with a large enough effect; inconclusive = small, poorly fitted or top-dose-only effect, or another doubt; inactive = no such curve, though single readings can be large; an effect the other way counts as inactive or inconclusive.
Tested on: not listed separately
Assay: Primary qHTS for small molecule stabilizers of the endoplasmic reticulum resident proteome: Secreted ER Calcium Modulated Protein (SERCaMP) assay (AID 1508630)
Settings: SH-SY5Y GLuc-SERCaMP (Gaussia luciferase released on ER calcium loss) secretion, thapsigargin, luminescence; series mostly up to 38.4 µM; activity change, negative = inhibition: at the top concentration
Summary of the method: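 GLuc-SERCaMP-expressing SH-SY5Y cells, pretreated 16 h with compound, are challenged with thapsigargin to empty ER calcium stores; after 4 h, coelenterazine is added directly to the medium and luminescence is imaged.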
% is scaled to controls: 0 for no effect and ±100 for the full control effect.

Q: Which “activity change, negative = inhibition” value does the source give for `Nc1nccc(Oc2ccc(NC(=O)c3c[nH]cc(-c4ccc(F)cc4)c3=O)cc2F)c1Cl` here?
A: The value was 48.4% (inactive).

Q: For `Nc1nc(NCCNc2ncc(-n3ccnc3)c(-c3ccc(Cl)cc3Cl)n2)ccc1[N+](=O)[O-]`, which “activity change, negative = inhibition” value is on record?
A: The value was 54.3% (inactive).

Q: With `CNC(=O)c1ccc(-c2cnc3ncc(Cc4ccc5ncccc5c4)n3n2)cc1F` as the compound, how does the “activity change, negative = inhibition” value read?
A: The value was 56.4% (inactive).

Q: For `Nc1nc(-c2nn(Cc3ccccc3F)c3ncccc23)nc(N)c1N1CCOCC1`, which “activity change, negative = inhibition” value is on record?
A: Its value is 79.4% (inactive).

Q: With `CC[C@H](CO)Nc1nc(NCc2ccccc2)c2ncn(C(C)C)c2n1` as the compound, how does the Potency read?
A: Its Potency is “inactive”.

Q: Which “activity change, negative = inhibition” value does the source give for `CC(C)(O)CCc1ccc(OCc2cc(-c3cccc(OC(F)F)c3)c3ncccc3c2)cc1` here?
A: Its value is 0% (inactive).

Q: For `Cc1cc(Nc2cc(NC(=O)c3c(Cl)cccc3Cl)ccn2)nc(N)n1`, which “activity change, negative = inhibition” value is on record?
A: The value was 20.5% (inactive).

Q: Which “activity change, negative = inhibition” value does the source give for `COc1cc(-c2nn(C3CCC(N4CCN(C(C)=O)CC4)CC3)c3ncnc(N)c23)ccc1NC(=O)c1cc2ccccc2n1C` (configuration not stated) here?
A: The value was 0% (inactive).

Q: With `CN1CC[C@@H](c2c(O)cc(O)c3c(=O)cc(-c4ccccc4Cl)oc23)[C@@H](O)C1` as the compound, how does the “activity change, negative = inhibition” value read?
A: The value was 12.8% (inactive).

Q: Which “activity change, negative = inhibition” value does the source give for `Cn1c(CNc2ccc(C(=N)N)cc2)nc2cc(C(=O)N(CCC(=O)O)c3ccccn3)ccc21` here?
A: The value was 75.3% [at 21.6 µM] (inactive).

Q: For `Cc1c(CN2CCN(S(C)(=O)=O)CC2)sc2c(N3CCOCC3)nc(-c3cnc(N)nc3)nc12`, which “activity change, negative = inhibition” value is on record?
A: The value was 0% (inactive).

Q: For `Cn1c(=O)n(-c2ccc(C(C)(C)C#N)cc2)c2c3cc(-c4cnc5ccccc5c4)ccc3ncc21`, which “activity change, negative = inhibition” value is on record?
A: Its value is 91.9% (inactive).

Q: For `CNC(=O)c1ccccc1Nc1nc(Nc2ccc(N3CCOCC3)cc2OC)ncc1Cl`, which “activity change, negative = inhibition” value is on record?
A: Its value is -108% (inactive).

Q: For `Cc1cc(CN2CCN(c3c(Br)cnc4nc(-c5ccc(N6CCN(C)CC6)cc5)[nH]c34)CC2)no1`, which “activity change, negative = inhibition” value is on record?
A: The value was 230% (inactive).

Q: For `c1cc(-c2cnn3cc(-c4ccc(OCCN5CCCCC5)cc4)cnc23)ccn1`, which “activity change, negative = inhibition” value is on record?
A: Its value is 376% (inactive).

Q: With `CC(C)(C)NC(=O)[C@H]1CN(Cc2cccnc2)CCN1C[C@@H](O)C[C@@H](Cc1ccccc1)C(=O)N[C@H]1c2ccccc2C[C@H]1O` as the compound, how does the “activity change, negative = inhibition” value read?
A: The value was 86.1% (inactive).

Q: For `c1nc2nc(Nc3ccc(N4CCOCC4)cc3)nc(NC3CCCCC3)c2[nH]1`, which “activity change, negative = inhibition” value is on record?
A: The value was 360% (inactive).

Q: Which “activity change, negative = inhibition” value does the source give for `CC(C)[C@H](C(=O)Nc1ccc(C(=O)NO)cc1)c1ccccc1` here?
A: The value was 258% (inactive).

Q: Which “activity change, negative = inhibition” value does the source give for `O=c1[nH]nc(Sc2ncc([N+](=O)[O-])s2)n1-c1ccc2c(c1)OCCO2` here?
A: The value was 163% (inactive).

Q: Which “activity change, negative = inhibition” value does the source give for `CCc1cc2c(cc1N1CCC(N3CCOCC3)CC1)C(C)(C)c1[nH]c3cc(C#N)ccc3c1C2=O` here?
A: The value was 0% (inactive).

Q: Which “activity change, negative = inhibition” value does the source give for `NC(=O)c1cccc2cn(-c3ccc([C@@H]4CCCNC4)cc3)nc12` here?
A: Its value is 0% (inactive).

Q: With `COc1cc(C(=O)NS(=O)(=O)c2ccccc2C)ccc1Cc1cn(C)c2ccc(NC(=O)OC3CCCC3)cc12` as the compound, how does the “activity change, negative = inhibition” value read?
A: The value was 309% (inactive).

Q: Which “activity change, negative = inhibition” value does the source give for `CN(c1ncccc1CNc1nc(Nc2ccc3c(c2)CC(=O)N3)ncc1C(F)(F)F)S(C)(=O)=O` here?
A: The value was 308% (inactive).

Q: For `O=c1c2ccccc2nc2n1CCc1c-2[nH]c2ccccc12`, which “activity change, negative = inhibition” value is on record?
A: Its value is 70.6% (inactive).

Q: With `COc1cccc(-c2ccc(NC(=O)C3=C(C(=O)O)CCC3)c(F)c2)c1` as the compound, how does the “activity change, negative = inhibition” value read?
A: Its value is 0% (inactive).

Biological target: Cytochrome P450 2D6 (Homo sapiens) (UniProt P10635)
Assay: Cytochrome P450 family 2 subfamily D member 6 (CYP2D6) small molecule antagonists: luciferase biochemical (cell-free) qHTS assay (AID 1645840; active = well fitted curve in the direction sought with a large enough effect in the repeat runs; an effect the other way counts as inactive or inconclusive; also: nearly all actives have a fitted effect of over 55% in size; also: potency is read from the fitted curve at half-maximal effect)
Settings: P450-Glo CYP2D6 enzyme, luciferin luminescence, 1 h; series mostly up to 57.4 µM; activity change, negative = inhibition: at the top concentration
Summary of the method: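 P450-Glo luminescent screen: recombinant CYP2D6 enzyme–proluciferin substrate mix preincubated with compound 10 min at room temperature, then NADPH regeneration added for 1 h at room temperature. Detection reagent added for 20 min; luciferin light read as relative luminescence units.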

Chain of Cytochrome P450 2D6 (Homo sapiens) (P10635 whole entry, looked up): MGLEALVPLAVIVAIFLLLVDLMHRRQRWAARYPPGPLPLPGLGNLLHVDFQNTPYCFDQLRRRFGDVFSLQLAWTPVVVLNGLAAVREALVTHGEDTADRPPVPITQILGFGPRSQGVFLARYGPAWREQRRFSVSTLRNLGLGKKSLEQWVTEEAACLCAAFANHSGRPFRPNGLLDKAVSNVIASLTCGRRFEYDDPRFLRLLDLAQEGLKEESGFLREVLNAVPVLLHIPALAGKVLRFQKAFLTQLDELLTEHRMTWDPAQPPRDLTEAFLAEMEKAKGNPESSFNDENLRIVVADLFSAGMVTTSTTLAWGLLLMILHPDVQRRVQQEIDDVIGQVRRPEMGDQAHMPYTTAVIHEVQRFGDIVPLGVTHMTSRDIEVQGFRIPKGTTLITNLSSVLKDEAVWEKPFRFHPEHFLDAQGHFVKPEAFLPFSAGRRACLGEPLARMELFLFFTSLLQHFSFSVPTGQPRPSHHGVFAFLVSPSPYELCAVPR

Q: Which Potency does the source give for `Nc1nccc(Oc2ccc(NC(=O)c3c[nH]cc(-c4ccc(F)cc4)c3=O)cc2F)c1Cl` here?
A: The Potency was 3.38 µM (active).

Q: For `Nc1nc(NCCNc2ncc(-n3ccnc3)c(-c3ccc(Cl)cc3Cl)n2)ccc1[N+](=O)[O-]`, which Potency is on record?
A: Its Potency is 1.69 µM (active).

Q: With `Nc1ncnc2c1c(-c1cnc3[nH]ccc3c1)nn2C1CCCC1` as the compound, how does the “activity change, negative = inhibition” value read?
A: Its value is -17.5% (inactive).

Q: Which Potency does the source give for `Clc1cccc(-n2nnnc2NCc2ccccc2Oc2ccccn2)c1Cl` here?
A: The Potency was 5.35 µM (active).

Q: For `Cc1c(CN2CCN(S(C)(=O)=O)CC2)sc2c(N3CCOCC3)nc(-c3cnc(N)nc3)nc12`, which “activity change, negative = inhibition” value is on record?
A: Its value is -2.7% (inactive).

Q: For `CCOC(=O)C1=C(C)NC2=C(C(=O)CC(C)(C)C2)C1c1ccc(-c2ccccc2)cc1` (configuration not stated), which “activity change, negative = inhibition” value is on record?
A: Its value is -1.63% (inactive).

Biological target: Cytochrome P450 2C9 (Homo sapiens) (UniProt P11712)
Assay: Cytochrome P450 family 2 subfamily C member 9 (CYP2C9) small molecule antagonists: luciferase biochemical (cell-free) qHTS assay (AID 1645842; active = well fitted curve in the direction sought with a large enough effect in the repeat runs; an effect the other way counts as inactive or inconclusive; also: nearly all actives have a fitted effect of over 55% in size; also: potency is read from the fitted curve at half-maximal effect)
Settings: P450-Glo CYP2C9 enzyme assay, luciferin luminescence; series mostly up to 57.4 µM; activity change, negative = inhibition: at the top concentration
Summary of the method: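 Luminescence, after 20 min with luciferin detection reagent, reflected CYP2C9 turnover during a 1 h NADPH-driven reaction at 37C. Enzyme-substrate mix contained 0.4% bovine serum albumin and was preincubated with compound 10 min at room temperature.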

Chain of Cytochrome P450 2C9 (Homo sapiens) (P11712 whole entry, looked up): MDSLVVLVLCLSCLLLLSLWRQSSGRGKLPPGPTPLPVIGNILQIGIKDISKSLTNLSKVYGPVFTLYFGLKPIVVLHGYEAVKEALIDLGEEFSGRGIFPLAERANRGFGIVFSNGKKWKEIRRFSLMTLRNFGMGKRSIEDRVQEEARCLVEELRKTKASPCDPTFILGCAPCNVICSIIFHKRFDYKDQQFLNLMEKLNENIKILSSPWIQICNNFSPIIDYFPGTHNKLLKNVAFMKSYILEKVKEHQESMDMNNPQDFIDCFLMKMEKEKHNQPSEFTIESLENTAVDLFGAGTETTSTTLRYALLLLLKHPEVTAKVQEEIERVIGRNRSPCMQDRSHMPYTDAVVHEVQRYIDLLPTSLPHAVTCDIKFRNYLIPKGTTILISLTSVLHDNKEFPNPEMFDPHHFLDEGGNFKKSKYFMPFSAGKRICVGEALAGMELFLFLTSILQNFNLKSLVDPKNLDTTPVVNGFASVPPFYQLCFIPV

Q: For `Nc1nccc(Oc2ccc(NC(=O)c3c[nH]cc(-c4ccc(F)cc4)c3=O)cc2F)c1Cl`, which Potency is on record?
A: Its Potency is 8.49 µM (active).

Q: With `Nc1nc(NCCNc2ncc(-n3ccnc3)c(-c3ccc(Cl)cc3Cl)n2)ccc1[N+](=O)[O-]` as the compound, how does the Potency read?
A: The Potency was 0.134 µM (active).

Q: With `CNC(=O)c1ccc(-c2cnc3ncc(Cc4ccc5ncccc5c4)n3n2)cc1F` as the compound, how does the Potency read?
A: Its Potency is 2.13 µM (active).

Q: With `Nc1ncnc2c1c(-c1cnc3[nH]ccc3c1)nn2C1CCCC1` as the compound, how does the Potency read?
A: The Potency was 0.425 µM (active).

Q: Which Potency does the source give for `Clc1cccc(-n2nnnc2NCc2ccccc2Oc2ccccn2)c1Cl` here?
A: The Potency was 6.01 µM (active).

Q: Which Potency does the source give for `Cc1c(C)n(Cc2ccc(-c3ccccc3C(=O)O)cc2)c2ccc(C(=O)N[C@@H](C)c3ccc([N+](=O)[O-])cc3)cc12` here?
A: Its Potency is 15.1 µM (active).

Q: With `COc1cc(-c2nn(C3CCC(N4CCN(C(C)=O)CC4)CC3)c3ncnc(N)c23)ccc1NC(=O)c1cc2ccccc2n1C` (configuration not stated) as the compound, how does the Potency read?
A: Its Potency is 3.01 µM (active).

Q: Which Potency does the source give for `Cn1c(CNc2ccc(C(=N)N)cc2)nc2cc(C(=O)N(CCC(=O)O)c3ccccn3)ccc21` here?
A: Its Potency is 10.7 µM (active).

Q: Which Potency does the source give for `Cc1c(CN2CCN(S(C)(=O)=O)CC2)sc2c(N3CCOCC3)nc(-c3cnc(N)nc3)nc12` here?
A: Its Potency is 10.7 µM (active).

Q: With `CNC(=O)c1ccccc1Nc1nc(Nc2ccc(N3CCOCC3)cc2OC)ncc1Cl` as the compound, how does the Potency read?
A: Its Potency is 0.301 µM (active).

Q: For `Cc1cc(CN2CCN(c3c(Br)cnc4nc(-c5ccc(N6CCN(C)CC6)cc5)[nH]c34)CC2)no1`, which Potency is on record?
A: Its Potency is 9.52 µM (active).

Q: With `COC(=O)C1=C(C)NC(C)=C(C(=O)OCCN2CCN(C(c3ccccc3)c3ccccc3)CC2)C1c1cccc([N+](=O)[O-])c1` (configuration not stated) as the compound, how does the Potency read?
A: Its Potency is 1.55 µM (active).

Q: For `NC(=O)c1cccc2cn(-c3ccc([C@@H]4CCCNC4)cc3)nc12`, which “activity change, negative = inhibition” value is on record?
A: The value was -1.54% (inactive).

Q: Which Potency does the source give for `COc1cc(C(=O)NS(=O)(=O)c2ccccc2C)ccc1Cc1cn(C)c2ccc(NC(=O)OC3CCCC3)cc12` here?
A: Its Potency is 13.8 µM (active).

Q: For `COc1cccc(-c2ccc(NC(=O)C3=C(C(=O)O)CCC3)c(F)c2)c1`, which Potency is on record?
A: Its Potency is 21.3 µM (active) and 26.8 µM (active).

Q: For `CCOC(=O)C1=C(C)NC2=C(C(=O)CC(C)(C)C2)C1c1ccc(-c2ccccc2)cc1` (configuration not stated), which Potency is on record?
A: Its Potency is 2.68 µM (active).

Source: PubChem BioAssay (NCATS)
